Results filed as inconclusive are left out. Calls of active or inactive are those of the source. Unless noted, calls come from the whole dose curve; as a rule, active = well fitted curve in the direction sought with a large enough effect; inconclusive = small, poorly fitted or top-dose-only effect, or another doubt; inactive = no such curve, though single readings can be large; an effect the other way counts as inactive or inconclusive.
Assays:
[1] = Cell Viability - LYMP2-001 (AID 921); note: nearly all actives have a fitted effect of over 70% in size; note: potency is the fitted concentration of half-maximal effect
Summary of the method: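 A lymphoblastoid cell line of human origin was treated with library compounds across a concentration series for 24 hours, and viable cell number was estimated from ATP-driven luciferase light output. Hill modeling gave AC50.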

[2] = Confirmation and Secondary Assay for Modulators of Hemoglobin Beta Chain Splicing at IVS2 705 locus (AID 930);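 note: HeLa cells stably expressing the EGFP-705 splicing reporter; GFP fluorescence per well restored by corrected splicing of the IVS2-705 intron in EGFP; series mostly up to about 46 µM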
Summary of the method: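 HeLa cells stably carrying EGFP interrupted by mutant beta-globin intron 2 (IVS2-705) treated 2 days at 37C with compound; 500 nM antisense PNA as control. Correct splicing read as total peak GFP intensity per well by laser-scanning cytometry.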

[3] = MultiTox-Fluor Cytotoxicity Assay - LYMP1-001 - Dead Cells (AID 946)
Summary of the method: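 Cytotoxicity as increased dead-cell protease fluorescence (bis-AAF-R110, 485/520 nm), read 60 min after MultiTox-Fluor reagent. Human lymphoblastoid line exposed 16 h; Hill-fitted AC50, with DMSO as 0% and 15 uM tetraoctylammonium bromide as 100%.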

[4] = MultiTox-Fluor Cytotoxicity Assay - LYMP1-001 - Live Cells (AID 947); note: potency is the fitted concentration of half-maximal effect
[5] = Cell Viability - LYMP1-002 - Assay at 16 hr (AID 948); note: potency is the fitted concentration of half-maximal effect
Summary of the method: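 In this qHTS, lymphoblastoid LYMP1-002 cells (human) receive compounds for 16 hr at 37 C. Viability is taken from CellTiter-Glo ATP luminescence, and AC50 derives from standard Hill fits.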

[6] = MultiTox-Fluor Cytotoxicity Assay - LYMP1-002 - Live Cells (AID 955);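 note: cells exposed to compound for 16 hours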; note: potency is the fitted concentration of half-maximal effect
Summary of the method: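 After 16 h compound exposure at 37 C, live LYMP1-002 lymphoblastoid cells (2500/well) were quantified by cleavage of cell-permeant GF-AFC substrate, read at 405/510 nm after 60 min. Concentration-response fitted with Hill equation for AC50.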

[7] = MultiTox-Fluor Cytotoxicity Assay - LYMP1-003 - Dead Cells (AID 961); note: nearly all actives have a fitted effect of over 70% in size; note: potency is the fitted concentration of half-maximal effect
Summary of the method: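 Dead-cell protease release, detected as bis-AAF-R110 fluorescence at 485/520 nm, was measured in LYMP1-003 cells after 16 h compound treatment at 37 C. AC50 values came from Hill-modeled qHTS curves normalized to DMSO (0%) and 15 uM tetraoctylammonium bromide (100%).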

[8] = MultiTox-Fluor Cytotoxicity Assay - LYMP1-003 - Live Cells (AID 962);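 note: cells exposed to compound for 16 hours at 37 °C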; note: potency is the fitted concentration of half-maximal effect
Summary of the method: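 Live-cell protease activity (GF-AFC substrate, 405/510 nm, 60 min at room temperature) after 16 h, 37 C compound exposure of human lymphoblastoid LYMP1-003 cells; concentration-response fitted to the Hill equation for AC50.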

[9] = Cell Viability - LYMP1-003 - Assay at 24 hr (AID 963); note: potency is the fitted concentration of half-maximal effect
Summary of the method: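 Concentration-response qHTS: ATP loss measured by CellTiter-Glo luminescence after 24 h compound exposure at 37 C. Cells were LYMP1-003 human lymphoblastoid, 2500 per well. AC50 derived via standard Hill equation modeling.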

[10] = Cell Viability - LYMP1-003 - Assay at 40 hr (AID 964); note: nearly all actives have a fitted effect of over 60% in size; note: potency is the fitted concentration of half-maximal effect
Summary of the method: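 Viability is taken as cellular ATP, read by CellTiter-Glo luminescence after 40 h of compound exposure at 37 C. Cells: human lymphoblastoid line LYMP1-003 at 2500/well; AC50 values derived by Hill-equation fitting of concentration-response data.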

[11] = Cell Viability - LYMP2-003 (AID 965);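 note: cells exposed to compounds for 24 h before reading; nearly all actives have a fitted effect of over 50% in size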; note: potency is the fitted concentration of half-maximal effect
Summary of the method: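 qHTS, human lymphoblastoid line, 2500 cells/well, complete medium. 24 h drug, 37 C. ATP-based luminescent readout; Hill-fit AC50.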

[12] = Cell Viability - LYMP2-004 (AID 966); note: nearly all actives have a fitted effect of over 65% in size; note: potency is the fitted concentration of half-maximal effect
Summary of the method: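 AC50 values come from Hill modelling of concentration-dependent loss of intracellular ATP, measured by CellTiter-Glo luminescence. Human LYMP2-004 lymphoblastoid cells (2500/well) were exposed to compound for 24 h at 37 C.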

[13] = Cell Viability - LYMP2-005 (AID 967); note: series mostly up to about 92 µM
Summary of the method: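 Luciferase-based ATP quantitation served as the viability measure in human lymphoblastoid LYMP2-005 cells exposed to test compounds for 24 h at 37 C in complete culture medium. Potency (AC50) was obtained by fitting concentration-response curves with the Hill equation.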

[14] = Cell Viability - LYMP2-009 (AID 968); note: nearly all actives have a fitted effect of over 55% in size; note: potency is the fitted concentration of half-maximal effect
[15] = target: Muscarinic acetylcholine receptor M1 (Rattus norvegicus) (UniProt P08482); test: qHTS Assay for Antagonists of Acetylcholine Muscarinic M1 Receptor: Measurement of IP-One Response (AID 944); note: nearly all actives have a fitted effect of over 75% in size
Summary of the method: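 IP1 accumulation measured via TR-FRET between d2-IP1 and Eu-cryptate anti-IP1 antibody after carbachol (200 nM, EC80) stimulation for 30 min; rat M1-transfected CHO cells received compound 10 min before agonist.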

[16] = target: Pyruvate kinase (Leishmania mexicana) (UniProt Q27686); test: qHTS Validation Assay for Inhibitors of Leishmania Mexicana Pyruvate Kinase (AID 945)
Summary of the method: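 Eight-point qHTS titrations in triplicate, data normalized to DMSO neutral control. Reaction: 0.2 nM LmPYK E451W mutant, 0.5 mM PEP, 0.1 mM ADP, 7 mM MgCl2, pH 7.2, one hour at room temperature; luminescent ATP detection.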

[17] = target: Pyruvate kinase PKM (Homo sapiens) (UniProt P14618); test: qHTS Assay for Activators of Human Muscle Pyruvate Kinase (AID 954; active = well fitted curve in the direction sought with a large enough effect, not every such curve was filed as active)
Summary of the method: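 ATP production by PKM2 detected via luciferase luminescence after 1 h room-temperature reaction (0.1 nM enzyme, PEP at Km 0.5 mM, ADP 0.1 mM, pH 7.2 imidazole buffer). Inhibition scaled to no-enzyme control; activation referenced to 0.3 nM enzyme wells.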

[18] = target: Alpha-galactosidase (Coffea arabica) (UniProt Q42656); test: Counterscreen for Glucocerebrosidase Inhibitors: qHTS Assay for Coffee Bean alpha-Galactosidase at pH 4.5 (AID 957); note: series mostly up to about 77 µM
Summary of the method: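 Fluorogenic qHTS at pH 4.5 (citrate buffer with Tween-20): 2 nM enzyme, 80 uM 4-MU-alpha-galactoside substrate, compound titrated 0.7 nM to 77 uM, 20 min room temperature. Glycine/NaOH stop; 4-MU read Ex 365/Em 440; Hill-equation AC50 against no-enzyme and enzyme controls.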

[19] = target: Muscarinic acetylcholine receptor M1 (Rattus norvegicus) (UniProt P08482); test: qHTS Assay for Antagonists of Acetylcholine Muscarinic M1 Receptor: Kinetic Measurement of Intracellular Calcium Response (AID 943); note: nearly all actives have a fitted effect of over 75% in size; note: potency is the fitted concentration of half-maximal effect
Summary of the method: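 Antagonism measured as reduction of carbachol-evoked (EC80, 100 nM final) calcium flux in rat M1-CHO cells after 10 min compound exposure. Fluo-4 signal read kinetically; ratio of maximal to basal fluorescence.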

[20] = qHTS Assay for Identification of Small Molecule Antagonists for Thrombopoietin (TPO) Signaling Pathway (AID 918); settings: TPO-dependent cell signaling reporter, antagonist mode; note: potency is the fitted concentration of half-maximal effect; nearly all actives have a fitted effect of over 60% in size
Summary of the method: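 Inhibition read as reduced luciferase luminescence after 24 h at 37 C in IL-3-deprived Ba/F3 cells carrying human TPO receptor and GPIIb-promoter reporter, stimulated with 26 pM TPO (final, its EC50) alongside compound.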

Measured: Potency

Alpha-galactosidase (Coffea arabica), sequence (Q42656 whole entry, looked up): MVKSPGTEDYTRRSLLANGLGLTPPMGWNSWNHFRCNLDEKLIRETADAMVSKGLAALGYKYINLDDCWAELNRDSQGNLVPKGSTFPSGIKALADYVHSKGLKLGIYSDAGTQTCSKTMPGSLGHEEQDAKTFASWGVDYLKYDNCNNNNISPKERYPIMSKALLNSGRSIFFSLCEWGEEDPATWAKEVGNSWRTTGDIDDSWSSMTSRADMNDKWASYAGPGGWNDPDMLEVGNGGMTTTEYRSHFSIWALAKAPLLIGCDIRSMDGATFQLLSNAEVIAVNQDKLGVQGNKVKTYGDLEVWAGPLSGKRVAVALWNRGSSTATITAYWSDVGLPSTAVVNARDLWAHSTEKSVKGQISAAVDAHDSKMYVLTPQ
Pyruvate kinase PKM (Homo sapiens), sequence (P14618 whole entry, looked up): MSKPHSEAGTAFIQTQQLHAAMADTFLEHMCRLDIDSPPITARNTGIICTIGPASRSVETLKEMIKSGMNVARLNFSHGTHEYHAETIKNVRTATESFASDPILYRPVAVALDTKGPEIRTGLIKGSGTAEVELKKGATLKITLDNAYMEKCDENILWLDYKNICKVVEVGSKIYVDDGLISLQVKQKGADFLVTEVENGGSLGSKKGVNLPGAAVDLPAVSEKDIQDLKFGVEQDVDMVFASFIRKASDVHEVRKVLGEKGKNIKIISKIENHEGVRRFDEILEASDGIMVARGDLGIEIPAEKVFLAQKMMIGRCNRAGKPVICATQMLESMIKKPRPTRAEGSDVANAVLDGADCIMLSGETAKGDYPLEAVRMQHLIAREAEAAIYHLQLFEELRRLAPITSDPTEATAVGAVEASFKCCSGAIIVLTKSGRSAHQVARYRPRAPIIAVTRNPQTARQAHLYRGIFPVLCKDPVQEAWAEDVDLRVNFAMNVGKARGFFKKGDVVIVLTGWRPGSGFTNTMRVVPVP
Pyruvate kinase (Leishmania mexicana), sequence (Q27686 2-499 E452W): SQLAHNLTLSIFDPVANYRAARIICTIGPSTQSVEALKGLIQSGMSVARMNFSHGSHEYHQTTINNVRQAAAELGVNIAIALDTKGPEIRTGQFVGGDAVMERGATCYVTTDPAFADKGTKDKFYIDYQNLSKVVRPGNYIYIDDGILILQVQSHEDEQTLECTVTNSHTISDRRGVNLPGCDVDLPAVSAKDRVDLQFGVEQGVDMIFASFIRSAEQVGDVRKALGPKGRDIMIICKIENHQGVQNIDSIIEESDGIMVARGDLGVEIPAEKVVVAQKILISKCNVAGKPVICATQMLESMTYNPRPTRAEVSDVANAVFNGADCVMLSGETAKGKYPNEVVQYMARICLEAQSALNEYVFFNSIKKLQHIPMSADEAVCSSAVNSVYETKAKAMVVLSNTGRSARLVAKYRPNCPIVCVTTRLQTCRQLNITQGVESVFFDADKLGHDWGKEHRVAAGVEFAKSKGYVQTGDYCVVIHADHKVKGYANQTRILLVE
Muscarinic acetylcholine receptor M1 (Rattus norvegicus), sequence (P08482 whole entry, looked up): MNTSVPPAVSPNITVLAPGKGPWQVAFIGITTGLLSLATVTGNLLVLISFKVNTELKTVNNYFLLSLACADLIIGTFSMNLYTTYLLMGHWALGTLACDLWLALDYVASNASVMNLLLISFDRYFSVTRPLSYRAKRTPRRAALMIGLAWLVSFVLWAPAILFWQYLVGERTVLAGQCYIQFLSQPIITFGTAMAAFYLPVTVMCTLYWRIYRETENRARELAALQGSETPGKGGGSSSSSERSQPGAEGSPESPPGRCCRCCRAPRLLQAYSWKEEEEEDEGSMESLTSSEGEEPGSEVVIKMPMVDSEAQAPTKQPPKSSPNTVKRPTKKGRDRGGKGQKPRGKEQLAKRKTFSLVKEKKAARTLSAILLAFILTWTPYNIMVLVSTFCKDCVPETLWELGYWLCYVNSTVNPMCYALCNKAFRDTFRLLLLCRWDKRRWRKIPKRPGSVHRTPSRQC

COC(C)(C)CCCC(C)C/C=C/C(C)=C/C(=O)OC(C)C (configuration not stated)
inactive: [1] | [2] | [3] | [4] | [5] | [6] | [7] | [8] | [9] | [10] | [11] | [12] | [13] | [14]

CCOP(=O)(NC(C)C)Oc1ccc(SC)c(C)c1 (configuration not stated)
inactive: [1] | [3] | [5] | [6] | [7] | [8] | [9] | [10] | [11] | [12] | [13] | [14]

CC(C)(O)C(=O)Nc1ccc([N+](=O)[O-])c(C(F)(F)F)c1
inactive: [1] | [3] | [4] | [5] | [6] | [7] | [8] | [9] | [10] | [11] | [12] | [13] | [14]

Cc1nccc2c1[nH]c1ccccc12
inactive: [2] | [15] | [16] | [17] | [18]

O=C(O)COc1ccccc1
inactive: [1] | [3] | [5] | [6] | [7] | [8] | [9] | [10] | [11] | [12] | [13] | [14]

CCCCCCCCCCCCCCCC[N+](C)(C)C
inactive: [2]

Cc1cc(O)ccc1Cl
inactive: [1] | [2] | [3] | [4] | [5] | [6] | [7] | [8] | [9] | [10] | [11] | [12] | [13] | [14]

NC(N)=NOCCC(N)C(=O)O (configuration not stated)
inactive: [2] | [19] | [16] | [17] | [18]

Nc1ccc(Sc2ccc(N)cc2)cc1
inactive: [1] | [3] | [4] | [5] | [6] | [7] | [8] | [9] | [10] | [11] | [12] | [13] | [14]

Nc1ccc([N+](=O)[O-])cc1
inactive: [1] | [3] | [4] | [5] | [6] | [7] | [8] | [9] | [10] | [11] | [12] | [14]

CCOCCOC(C)=O
inactive: [1] | [3] | [4] | [5] | [6] | [7] | [8] | [9] | [10] | [11] | [12] | [13] | [14]

CN[C@@H]1C[C@@H](c2ccc(Cl)c(Cl)c2)c2ccccc21
active: [20] 12600 nM | [19] 2240 nM
inactive: [15] | [16] | [17] | [18]

c1cc2ccc3cccc4ccc(c1)c2c34
inactive: [1] | [3] | [4] | [5] | [6] | [7] | [8] | [9] | [10] | [11] | [12] | [13] | [14]

CCC(=O)OC1CCC2C3CCC4=CC(=O)CC[C@@]4(C)C3CC[C@]12C (some centres not stated)
inactive: [2]

O=[N+]([O-])c1cc([N+](=O)[O-])c2ccccc2c1
inactive: [1] | [3] | [4] | [5] | [6] | [7] | [8] | [9] | [10] | [11] | [12] | [13] | [14]

COc1ccc(C(c2ccc(OC)cc2)C(Cl)(Cl)Cl)cc1
inactive: [1] | [2] | [3] | [4] | [5] | [6] | [7] | [8] | [9] | [10] | [11] | [12] | [13] | [14]

CC(=O)[O][Hg][c]1ccccc1
inactive: [2]
active: [1] 501 nM | [4] 5010 nM | [5] 6310 nM | [6] 3160 nM | [7] 2510 nM | [8] 3160 nM | [9] 3160 nM | [10] 1580 nM | [11] 1580 nM | [12] 1000 nM | [14] 501 nM

Cc1c(C(=O)c2cccc3ccccc23)c2cccc3c2n1[C@H](CN1CCOCC1)CO3
active: [20] 12600 nM
inactive: [16] | [17] | [18]

CC(Cc1ccc(O)cc1)NCC(O)c1cc(O)cc(O)c1 (configuration not stated)
inactive: [2]

NCCc1c[nH]c2ccccc12
inactive: [2] | [19] | [15] | [16] | [17] | [18]

Nc1ccc(Cl)cc1
inactive: [1] | [3] | [4] | [5] | [6] | [7] | [8] | [9] | [10] | [11] | [12] | [13] | [14]
